Screening data: PubChem, National Center for Advancing Translational Sciences (NCATS)
RORg inh – qHTS for inhibitors of ROR gamma transcriptional activity. Nuclear receptor ROR-gamma (Mus musculus), P51450. Drosophila S2 Gal4-RORgamma UAS-luciferase reporter, 20 h. Potency, µM (highest dose often 53.6 µM), usual class: inhibitors. 5.4% of 310,000 active; further: nearly all actives have a fitted effect of over 60% in size
Target sequence (P51450 whole entry, looked up, the tested form may be a part): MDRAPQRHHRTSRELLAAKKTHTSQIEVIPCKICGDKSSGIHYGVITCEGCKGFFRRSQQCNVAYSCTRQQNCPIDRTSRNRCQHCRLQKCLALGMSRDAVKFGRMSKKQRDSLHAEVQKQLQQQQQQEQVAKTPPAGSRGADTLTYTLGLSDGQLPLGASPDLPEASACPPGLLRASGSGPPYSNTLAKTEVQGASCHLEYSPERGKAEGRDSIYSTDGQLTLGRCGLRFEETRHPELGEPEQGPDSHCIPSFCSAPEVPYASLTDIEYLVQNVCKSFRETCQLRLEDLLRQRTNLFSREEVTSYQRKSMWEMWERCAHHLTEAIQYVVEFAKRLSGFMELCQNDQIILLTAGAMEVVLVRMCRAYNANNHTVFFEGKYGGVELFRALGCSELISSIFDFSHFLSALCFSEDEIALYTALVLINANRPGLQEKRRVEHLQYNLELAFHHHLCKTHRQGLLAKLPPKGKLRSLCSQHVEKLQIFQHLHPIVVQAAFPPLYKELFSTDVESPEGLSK
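Read-out: Photinus luciferase luminescence; inhibitors lower reporter signal. Insect Schneider cells with Gal4-ROR gamma fusion under metallothionein promoter, UAS reporter; 700 uM final copper sulfate induction, 20 hr, ambient temperature.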
IL-1B inflam inh – qHTS for Inhibitors of Inflammasome Signaling: IL-1-beta AlphaLISA Primary Screen; THP-1 LPS/ATP IL-1B secretion, AlphaLISA, 16 h; active compounds read low; activity change, % at 57.5 µM; 4.7% of 360,000 active; AID 743279, 2014; in the data active means activity change below about -50%; inconclusive means mostly about -30% to -49%
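Secreted IL-1B measured by AlphaLISA bead assay after 16 h compound exposure of THP-1 cells; compounds (final up to 57.5 uM) added 1 h before LPS (250 ng/mL) and ATP (1.25 mM) stimulation; lower signal means less secretion.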
LDHA block – qHTS assay for inhibitors of human lactate dehydrogenase; activity change, % (values are at about 110 or 230 µM); 0.15% of 480,000 active; purified LDHA, NADH/diaphorase-resazurin fluorescence; active compounds read low; L-lactate dehydrogenase A chain (Homo sapiens), P00338; in the data active means activity change below about -30%; inconclusive means mostly about -25% to -30%
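Human LDH5 (2 nM) was incubated with 0.06 mM NADH and 0.2 mM pyruvate for 5 min at room temperature in Tris pH 7.4. Remaining NADH was coupled through diaphorase/resazurin, and resorufin fluorescence was read at 0 and 20 min.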
VP16 counter – VP16 counterscreen qHTS for inhibitors of ROR gamma transcriptional activity | Potency, µM (top dose mostly 53.6 µM), most hits filed as inhibitors | Drosophila S2 Gal4-VP16 UAS-luciferase, luminescence, 20 h | AID 2546, 2010 | 3.5% of 310,000 active;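 further: Gal4-VP16 expression switched on by copper sulfate through the metallothionein promoter; nearly all actives have a fitted effect of over 50% in size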
TDP1 cell noCPT – qHTS for Inhibitors of human tyrosyl-DNA phosphodiesterase 1 (TDP1): qHTS in cells in absence of CPT; DT40 Tdp1-/- hTDP1 cells, no CPT, ATP luminescence, 48 h; Potency, µM (doses to about 46.2 µM), usual class: inhibitors; 15% of 420,000 active; AID 686978, 2013; further: nearly all actives have a fitted effect of over 55% in size
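Luminescent ATP content (CellTiter-Glo) served as the growth readout. Knockout chicken DT40 cells expressing human TDP1 were exposed to compounds without camptothecin for a minimum 48 hr at 37 °C.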
DT40 TDP1 CPT – qHTS for Inhibitors of human tyrosyl-DNA phosphodiesterase 1 (TDP1): qHTS in cells in presence of CPT; 12% of 420,000 active; AID 686979, 2013; Potency, µM (titrated, usually from 46.2 µM), hits mostly inhibitors; chicken DT40 Tdp1-/-;hTDP1 cells + 20 nM CPT, ATP luminescence, 48 h; further: nearly all actives have a fitted effect of over 55% in size
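Cell growth measured by CellTiter-Glo luminescence after a minimum 48 h, 37 C compound exposure with 20 nM CPT in Tdp1-knockout DT40 cells stably expressing hTDP1, seeded 400/well; qHTS titration format.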
Numbers stand for hits; – = inactive; ? = inconclusive; · = not tested or not shown; [ ] = another dose, or the depositor's remark. Sampled rows, rich in hits. Any-hit rate of the full collection: about 18%. Unless noted, the call rests on the fitted dose curve; in most records, active means well fitted curve in the direction sought with a large enough effect; inconclusive means small, poorly fitted or top-dose-only effect, or another doubt; inactive means no such curve, though single readings can be large; an effect the other way counts as inactive or inconclusive.

SMILES | RORg inh | IL-1B inflam inh | LDHA block | VP16 counter | TDP1 cell noCPT | DT40 TDP1 CPT
CSc1ncccc1C(=O)Nc1cccc(S(=O)(=O)N2CCCCCC2)c1 | · | – | – | · | 29µM | ?
c1coc(-c2nc(CSc3ccc4c(c3)OCCCO4)cs2)c1 | · | · | – | · | · | ·
Cn1cc(C(C(=O)O)N2CCN(c3ncccn3)CC2)c2ccc(C(=O)O)cc21 (configuration not stated) | · | · | – | · | · | ·
N#CCSc1nnc(C2CCCCC2)n1Cc1ccccc1 | – | – | – | – | – | 10µM
CCCC(=O)Nc1ccc(C(=O)/C=C/c2ccc(SC)cc2)cc1 | ? | – | – | – | 18µM | 13µM
CCCN(CC1CC1)C(=O)CNC(N)=O | · | · | – | · | · | ·
CSc1cccc(Nc2cc(C(=O)NCCc3ccc(Cl)cc3)c3ccccc3n2)c1 | · | · | – | · | 7.3µM | 4.6µM
Cc1ccc(CNc2nc(N)c([N+](=O)[O-])c(Nc3ccc(Cl)cc3)n2)cc1 | · | · | – | · | · | ·
S=C(NCCNc1c(Cl)c(Cl)c(Cl)c(Cl)c1Cl)Nc1ccccc1 | · | · | – | · | · | ·
CC(OCCN1CCCC1)(c1ccc(F)cc1)c1ccc(F)cc1 | – | -59 | – | – | ? | ?
CCOC(=O)c1ccc(NC2=CC(=O)C(=O)c3ccccc32)cc1 | ? | – | – | ? | 23µM | 23µM
CC(NC(=O)CCl)c1ccc(Cl)c(Cl)c1 (configuration not stated) | – | -102.9 | – | – | 18.4µM | 16.4µM
Cc1ccc2c(c1)/C(=C/c1ccc(F)cc1)C(=O)N2 | – | -75 | – | – | 21µM | ?
O=C(O)/C=C/C(=O)N1CCN(C(=O)/C=C/C(=O)O)CC1 | – | – | – | ? | – | –
O=c1[nH]c2ccc(NC(=S)Nc3ccccc3)cc2[nH]1 | – | – | – | – | – | –
Cc1cccc(N2CCN(C(=O)c3cnn(-c4cccc(Cl)c4C)c3C3CCNCC3)CC2)c1C | · | · | – | · | 5.2µM | 3.7µM
O=C(Nc1ccccc1)/C(=C\c1cccs1)NC(=O)c1ccccc1 | – | – | – | ? | – | –
COc1cc(C(=O)NCc2n[nH]c(=O)c3ccccc23)cc(OC)c1OC | · | · | – | · | · | ·
CC(C)(C)OC(=O)CC[C@@H](C(=O)N1CCN(C(=O)OC(C)(C)C)CC1)n1cc(C(Cc2ccc(O)cc2)NC(=O)OC(C)(C)C)nn1 (some centres not stated) | – | – | – | – | 16.4µM | 18.4µM
O=c1oc(=S)oc2c1[C@H](c1ccc(Cl)cc1)O[C@H](C1CCCC1)C2 | · | – | – | · | 23µM | ?
O=C(NC1CCCC1)c1ccc(CSc2nc3cccnc3n2Cc2ccccc2F)cc1 | · | · | – | · | 21µM | ?
O=C(COc1ccc(S(=O)(=O)NC2CCCCC2)cc1)N1CCN(c2ccc(F)cc2)CC1 | – | – | – | ? | 21µM | 16µM
O=C(NNC1=C(C(=O)C(F)(F)F)CCC1)c1cccc(Cl)c1 | ? | – | – | ? | 6.5µM | 5.8µM
O=C(CSc1cccc[n+]1[O-])c1cc(Cl)ccc1Cl | 11µM | – | – | ? | 0.29µM | 0.01µM
COc1ccc(-c2ccc(-c3cc(=O)oc4cc(C)cc(C)c34)cc2)cc1 | – | · | · | – | · | ·
Cc1ccccc1Nc1nn2c(=O)c3ccc(C(=O)N4CCCC(C)C4)cc3nc2s1 (configuration not stated) | · | – | – | · | 16µM | 15µM
O=C(NCc1cccnc1)c1ccc(N2CCOCC2)c([N+](=O)[O-])c1 | – | – | – | –[10 µM] | 16µM | ?
